Assay outcomes as filed in PubChem.
Fam108B counter: mouse Fam108B serine hydrolase inhibitors, primary screen, counter-screen for RBBP9 inhibitor project, biochemical, fluorescence polarization; inhibition, % at 9.51 µM; actives 0.33% (n = 300,000); recombinant Fam108B, FP-Rh probe fluorescence polarization; AID 1947, 2009;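 active means inhibition above the screen mean inhibition plus 3 SD, computed separately per campaign, cut at about 18% in these data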;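 further: inhibitors lower polarization as less probe binds the enzyme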
PAD4 FP inh: human PAD4 inhibitors, primary screen, biochemical, fluorescence polarization, 1536-well format | inhibition, % at 6.36 µM | recombinant PAD4, RCA probe fluorescence polarization | actives 0.41% (n = 330,000) | Protein-arginine deiminase type-4 (Homo sapiens), Q9UM07;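 active means percent inhibition above a cutoff equal to the mean of all tested compounds plus 3 SD, cut at about 15% in these data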;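 further: 0% = PAD4 with RCA probe and DMSO and 100% = probe without PAD4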
pPAFAH inh: pPAFAH enzyme inhibitors, primary screen, biochemical, fluorescence polarization, human; AID 463082, 2010; recombinant pPAFAH, FP-rhodamine probe fluorescence polarization; actives 1.5% (n = 330,000); inhibition, % at 3.39 µM; Platelet-activating factor acetylhydrolase (Homo sapiens), Q13093;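 active means inhibition above the mean inhibition across the screen plus 3 SD, cut at about 25% in these data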;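 further: inhibitors block binding of the rhodamine activity-based probe so polarization drops; 0% = enzyme with DMSO and 100% = wells lacking pPAFAH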
GSTO1 inh: inhibitors of recombinant GSTO1, primary screen, counter-screen for RBBP9 inhibitor project, biochemical, fluorescence polarization | Glutathione S-transferase omega-1 (Homo sapiens), P78417 | activity-based probe fluorescence polarization | inhibition, % at 5.96 µM | actives 1.1% (n = 300,000) | AID 1974, 2009;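 active means inhibition above the campaign mean inhibition plus 3 SD, cut at about 35% in these data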;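 further: 0% = GSTO1-1 with DMSO and 100% = wells lacking GSTO1-1 enzyme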
PME-1 inh: PME-1 inhibitors via competitive probe labeling, primary screen, biochemical, fluorescence polarization, FP-Rh probe, HTS; recombinant PME-1; inhibition, % at 5.9 µM; actives 0.53% (n = 320,000); AID 2130, 2009;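 active means inhibition above the campaign mean of all compounds plus 3 SD, cut at about 26% in these data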;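 further: competitive labeling of PME-1 active site by serine hydrolase directed probe; 0% = PME-1 with DMSO and 100% = wells lacking PME-1 enzyme; inhibitors block probe labeling so polarization falls and inhibition rises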
Target sequence (Q9Y570 whole entry, looked up): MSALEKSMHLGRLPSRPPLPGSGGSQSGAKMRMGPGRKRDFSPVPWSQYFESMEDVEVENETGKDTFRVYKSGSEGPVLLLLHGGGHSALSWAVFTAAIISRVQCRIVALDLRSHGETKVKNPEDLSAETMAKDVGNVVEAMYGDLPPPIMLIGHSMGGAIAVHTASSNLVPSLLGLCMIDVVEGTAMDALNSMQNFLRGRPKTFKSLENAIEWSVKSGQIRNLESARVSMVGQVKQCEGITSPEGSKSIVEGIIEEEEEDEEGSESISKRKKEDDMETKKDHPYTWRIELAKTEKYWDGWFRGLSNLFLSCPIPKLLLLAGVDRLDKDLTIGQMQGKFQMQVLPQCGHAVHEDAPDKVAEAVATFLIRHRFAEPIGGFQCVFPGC
GSTO1 confirm: GSTO1 inhibitor hit confirmation, counter-screen for RBBP9 inhibitor project, biochemical, fluorescence polarization, triplicate. shares compounds with GSTO1 inh. recombinant GSTO1, probe fluorescence polarization. inhibition, % at 5.96 µM. actives 54% (n = 2,400);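 active means inhibition above the primary screen's cutoff, its mean inhibition plus 3 SD, cut at about 35% in these data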;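 further: loss of polarization as inhibitors block binding of rhodamine sulfonate ester activity probe; 0% = GSTO1 with DMSO and 100% = wells lacking GSTO1 enzyme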
pPAFAH FP conf: pPAFAH (PLA2G7) enzyme inhibitors, confirmation, biochemical, fluorescence polarization, human; shares compounds with pPAFAH inh; recombinant pPAFAH, FP-Rh probe fluorescence polarization; inhibition, % at 3.39 µM; actives 72% (n = 2,300); AID 463230, 2010;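 active means mean inhibition of the triplicate above the hit cutoff set for the earlier primary screen, cut at about 25% in these data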;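 further: 0% = enzyme with DMSO and 100% = wells lacking pPAFAH enzyme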
The depositor's hits bear a star; . = not tested or not shown. An excerpt weighted towards active compounds, which were near 2.3% of everything screened.

SMILES | Fam108B counter | PAD4 FP inh | pPAFAH inh | GSTO1 inh | PME-1 inh | GSTO1 confirm | pPAFAH FP conf
O=C1CC(Nc2ccc(N3CCOCC3)cc2)C(=O)N1c1cccc(C(F)(F)F)c1 (stereo unspecified) | 0 | 10 | 46* | 4 | 4 | . | 6
COc1cc(O)cc2cc3c(c(O)c12)C(=O)CC(C)(O)O3 (stereo unspecified) | -4 | -5 | 25* | 47* | 1 | 31 | .
O=C(c1ccc2nc(-c3ccco3)c(-c3ccco3)nc2c1)N1CCN(c2ncccn2)CC1 | 14 | -6 | 49* | 68* | 16 | 22 | 13
Cc1cc(/C=C2\SC(=S)NC2=O)c(C)n1-c1cccc(O)c1 | 4 | -29 | 45* | 53* | -17 | 51* | 49*
NC(Cc1ccc2nsnc2c1)C(=O)O (stereo unspecified) | 1 | -2 | -6 | -8 | 3 | . | .
COc1cc(C#N)c(NC(=O)CN2CCC(C(N)=O)CC2)cc1OC | 3 | -2 | 0 | 7 | 4 | . | .
CCN1C(=O)[C@@H]2[C@@H](c3ccc(-c4ccc(C(C)=O)cc4)c(OC)c3)N3CCCC[C@@]3(C(=O)OC)[C@@H]2C1=O | -1 | 1 | 0 | -2 | -8 | . | .
CCOc1ccc(C(=O)Oc2cc(C)[nH]c(=O)c2[N+](=O)[O-])cc1 | 2 | 1 | -2 | 61* | 6 | 2 | .
S=C(Nc1ccc(N2CCOCC2)cc1)Nc1ccc2nc(-c3ccco3)c(-c3ccco3)nc2c1 | 18 | 3 | 43* | 50* | 51* | 6 | 18
COc1ccc(N2C3=C(CC4=C2CCCC4=O)C(=O)CCC3)cc1 | 4 | 7 | 44* | 58* | 3 | 2 | 7
CCN(CC)S(=O)(=O)c1cccc(NC2=NCC(C)S2)c1 (stereo unspecified) | -1 | 5 | 2 | 3 | -4 | . | .
CC1(OC(=O)C2CCCC2)C(=O)C=C2C=C(c3ccsc3)N(CC3CC3)C=C2C1=O (stereo unspecified) | 3 | 11 | -3 | 40* | -1 | 25 | .
CCOc1ncccc1C(=O)OCC(=O)Nc1ccc(C(N)=O)cc1 | 2 | 0 | 1 | 9 | 7 | . | .
C/C(CC(=O)N1CCCC1)=N\NC(=O)c1cc2ccccc2cc1O | 6 | -12 | 48* | 3 | 17 | . | 15
CCCCNC(=O)c1ccc2nc(-c3ccco3)c(-c3ccco3)nc2c1 | 8 | -7 | 61* | 70* | 3 | 24 | 23
CCN(CC)c1ccc(NS(=O)(=O)c2ccc3c(c2)oc(=O)n3C)c(C)c1 | 0 | -2 | 40* | 70* | -1 | 70* | 44*
COc1ccc(S(=O)(=O)N(C)C)cc1NC(=O)CCCSc1ccccc1 | -4 | -3 | 15 | -2 | -3 | . | .
Cc1ccc(N=Cc2ccc[nH]2)c(O)c1 | 5 | -18 | 14 | 38* | 7 | 2 | .
COc1ccccc1N=Nc1ccc(O)c2ncccc12 | 7 | -6 | 44* | 51* | 13 | 10 | 25*
O=C(N/N=C/c1ccncc1)c1cccc(N/N=C/c2ccncc2)c1 | 3 | -3 | 7 | 2 | -80 | . | .
Cc1ccc(S(=O)(=O)NCc2cn3ccccc3n2)c(C)c1 | 1 | -3 | 5 | 3 | 2 | . | .
Cc1cc(C)cc(NS(=O)(=O)c2cccs2)c1 | 2 | 3 | 12 | 2 | 0 | . | .
Cc1c(Br)c(O)c(Br)c(O)c1/C=N/n1c(-c2ccccc2)n[nH]c1=S | 3 | 1 | 14 | 58* | -12 | 35* | .
COC(=O)C(NC(C)=O)(Nc1ccccn1)C(F)(F)F (stereo unspecified) | 3 | 1 | -1 | 8 | -8 | . | .
